Source: PubChem (The Scripps Research Institute Molecular Screening Center)
This is a sample that favours compounds with a hit; in the whole collection about 4.6% have one here.
DAX1 inh-1 – blocks DAX1 repression of SF-1 activated StAR promoter; HEK293T StAR-luciferase reporter, SF-1/DAX-1 repression relief; actives 1.1% (n = 370,000); inhibition, % at 6.8 µM;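 active = inhibition above the mean over all tested compounds plus 3 SD, cut at about 3.6% in these data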;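 note: 0% = DAX-1 cells with DMSO and 100% = cells lacking DAX-1 with DMSO; higher inhibition means more luminescence from relief of DAX-1 repression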
Wee1 degr inh – human Wee1 degradation inhibition, primary screen; P30291; HeLa Luc-Wee1K328M stability, luciferase luminescence; 100% = proteasome inhibitor MG132 effect; reporter increase, % at 5 µM; actives 1.2% (n = 220,000);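 active = activation above the mean of all tested compounds plus 3 SD, set per screening run, cut at about 8.8% in these data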;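 note: cells exposed to compound for 20 h before luminescence read; 0% = DMSO alone and 100% = MG132 at 30 µM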
hgDAF-12 ag – agonists of H. glycines DAF-12 nuclear receptor; HEK293 GAL4-hgDAF12 UAS-luciferase reporter, agonist luminescence; normalized to butyrate control; activation, % at 6.8 µM; actives 1.8% (n = 370,000); AID 687014;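 active = activation above a cutoff set at the mean of all screened compounds plus 3 SD, cut at about 10% in these data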;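 note: 0% = DMSO wells and 100% = sodium butyrate wells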
DAX1 inh-2 – inhibitors of human orphan nuclear receptor DAX1 (NR0B1); P51843; HEK293 Gal4-DAX1 luciferase reporter, luminescence; inhibition, % at 6.75 µM; actives 0.99% (n = 340,000); AID 504766;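 active = inhibition above the mean over all tested compounds plus 3 SD, cut at about 4.2% in these data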;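 note: 0% = DAX1-transfected cells with DMSO and 100% = empty-vector control cells with DMSO; inhibition shows as a rise in luminescence from relieved DAX1 repression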
Target sequence (P51843 207-470 limits assumed): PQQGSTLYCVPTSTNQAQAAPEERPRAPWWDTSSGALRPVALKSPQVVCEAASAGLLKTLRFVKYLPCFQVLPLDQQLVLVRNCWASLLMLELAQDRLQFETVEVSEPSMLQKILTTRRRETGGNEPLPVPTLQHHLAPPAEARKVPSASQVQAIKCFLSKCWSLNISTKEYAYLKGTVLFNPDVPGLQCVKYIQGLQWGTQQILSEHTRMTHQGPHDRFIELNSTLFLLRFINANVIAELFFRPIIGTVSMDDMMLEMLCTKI
ssDAF12 agonist – S. stercoralis DAF-12 activation, primary screen; actives 1% (n = 370,000); AID 652126; activation, % at 6.8 µM; HEK293 ssDAF-12/GRIP1 lit1-tk-luc reporter, luminescence; % of 3 µM dafachronic acid response;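 active = activation above the mean over all tested compounds plus 3 SD, cut at about 0.9% in these data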;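 note: 0% = DMSO-only wells and 100% = 3 µM delta7-dafachronic acid wells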
hcDAF12 agonist – activates DAF-12 receptor from parasite H. contortus; HEK293 hcDAF-12 lit1-tk-luc reporter, luminescence; 0% DMSO, 100% Δ7-dafachronic acid; activation, % at 6.8 µM; actives 1.4% (n = 370,000);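 active = activation above the mean of all tested compounds plus 3 SD, cut at about 5.5% in these data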;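 note: 100% = response to 3 µM Δ7-dafachronic acid high control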
DAX1 inh confirm – NR0B1 (human) inhibition, confirmation; shares compounds with DAX1 inh-1; HEK293T StAR-promoter luciferase reporter, SF-1/DAX-1 repression; inhibition, % at 6.8 µM; actives 87% (n = 2,400); AID 652134;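 active = inhibition above the average of every tested compound plus 3 SD, cut at about 3.8% in these data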;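 note: 0% = DAX-1 cells with DMSO and 100% = no DAX-1 control cells with DMSO; active compounds raise luminescence by relieving repression of the StAR reporter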
Target sequence (P51843 whole entry, looked up): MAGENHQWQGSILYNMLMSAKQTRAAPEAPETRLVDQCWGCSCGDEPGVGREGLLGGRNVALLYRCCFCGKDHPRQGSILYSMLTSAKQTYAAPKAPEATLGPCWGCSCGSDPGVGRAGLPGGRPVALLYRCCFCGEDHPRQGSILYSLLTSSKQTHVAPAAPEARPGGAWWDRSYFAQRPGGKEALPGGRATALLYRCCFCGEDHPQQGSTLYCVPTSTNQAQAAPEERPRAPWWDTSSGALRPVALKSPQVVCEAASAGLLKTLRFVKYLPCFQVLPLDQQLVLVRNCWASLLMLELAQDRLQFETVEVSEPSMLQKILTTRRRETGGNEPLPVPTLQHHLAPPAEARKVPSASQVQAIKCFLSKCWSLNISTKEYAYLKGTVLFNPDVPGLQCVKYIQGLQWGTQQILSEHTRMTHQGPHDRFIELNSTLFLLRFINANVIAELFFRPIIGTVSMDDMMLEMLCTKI
SF1 mutant ctr – nonselective inhibitor or artifact in SF-1 mutant DAX1 counter-screen | HEK293 StAR-luciferase, SF-1 AF2 mutant, luminescence | shares compounds with DAX1 inh-1 | actives 78% (n = 2,400) | inhibition, % at 6.8 µM | AID 652136;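 active = inhibition above the mean of all tested compounds plus 3 SD, cut at about 3% in these data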;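 note: 0% = DAX-1 transfected cells with DMSO and 100% = cells without DAX-1 with DMSO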
LXRb hcDAF ctr – LXR-beta agonism as hcDAF-12 counter-screen; shares compounds with hcDAF12 agonist; activation, % at 6.8 µM; HEK293 Gal4-LXR tk-luc reporter, luminescence, 24 h; normalized: DMSO 0%, positive control 100%; 3,400 tested, under 10 active; AID 743027;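 active = mean percent activation of the reporter above a cutoff set as the average over tested compounds plus their standard deviation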
hcDAF12 ag – confirmation of H. contortus DAF-12 agonists. shares compounds with hcDAF12 agonist. actives 61% (n = 3,400). activation, % at 6.8 µM. HEK293 hcDAF-12 lit1-tk-luc reporter, luminescence; % of Δ7-dafachronic acid response;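 active = mean activation across triplicate tests above the threshold derived from the earlier primary screen, cut at about 5.5% in these data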;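 note: 0% = DMSO only wells and 100% = 3 µM Δ7-dafachronic acid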
hgDAF12 conf – hgDAF-12 agonism, confirmation assay | HEK293 GAL4-hgDAF12 luciferase reporter, agonist mode; percent of butyrate response | activation, % at 6.8 µM | actives 80% (n = 3,300) | shares compounds with hgDAF-12 ag;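 active = mean activation over triplicate wells above the hit cutoff derived from the earlier primary screen, cut at about 11% in these data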;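 note: 0% = DMSO low control and 100% = 2 mM sodium butyrate high control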
LXRb DAF12 ctr – activates human LXR-beta, counter-screen for DAF-12 agonists; shares compounds with hgDAF-12 ag; HEK293 Gal4-LXR luciferase reporter, 24 h; activation, % at 6.8 µM; 3,300 tested, under 10 active; AID 743051;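 active = mean activation of the triplicate above a set limit carried over from the primary screen, none filed active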
Active calls of the source: *; . = no result given; ! = a repeat was not active.

SMILES	DAX1 inh-1	Wee1 degr inh	hgDAF-12 ag	DAX1 inh-2	ssDAF12 agonist	hcDAF12 agonist	DAX1 inh confirm	SF1 mutant ctr	LXRb hcDAF ctr	hcDAF12 ag	others
COc1ccc(NC2=Nc3cccc4cccc2c34)cc1OC	-1	3	-1	-1	-1	-3	.	.	.	.
CCCCCCn1nc(C(=O)N(CCOC)c2c(N)n(CCCC)c(=O)[nH]c2=O)c2ccccc2c1=O	-2	.	-1	1	-1	-1	.	.	.	.
O=C(Nc1ccccc1)c1ccc2ccccc2n1	5.4*	9	19*	5.6*	1.9*	18*	13*	9.8*	1	16*	hgDAF12 conf=22*;LXRb DAF12 ctr=1
COc1ccc(C(=O)Nc2cccc(OC)c2)cc1	5.4*	3	16*	1	1.0*	4	14*	0	.	.	hgDAF12 conf=16*;LXRb DAF12 ctr=1
COc1cccc(C(=O)N2CCC[C@H]2C(=O)N2CCC[C@H]2C(=O)N[C@@H](C)c2ccccc2)c1	1	.	-1	.	0	-2	.	.	.	.
O=c1[nH]c(COc2ccc(Cl)cc2Br)nc2ccccc12	7.1*	.	12*	2	0	8.7*	8.8*	8.9*	1	3
O=C(CCN1C(=O)C2CCCCC2C1=O)Nc1nc2ccc(F)cc2s1 (configuration not stated)	4.7*	.	9	2	1	6.9*	13*	3.5*	2	15*
Cc1ccc2nc(N3C(=O)C(O)=C(C(=O)c4ccco4)C3c3cccs3)sc2c1 (configuration not stated)	5.3*	1	13*	1	1	9.1*	5.9*	1	0	3
O=C(Nc1ccc2c(c1)OCCO2)c1ccc2ccccc2n1	10.0*	4	20*	3	2.7*	21*	13*	8.2*	2	16*	hgDAF12 conf=22*;LXRb DAF12 ctr=1
CCCCCCN1C[C@H](n2cc(C3CC3)nn2)[C@@H](O)C[C@@H]1c1ccc(OC)cc1	0	.	2	-1	-1	-1	.	.	.	.
COc1cccc(NC(=O)C(=S)NC2CCCCC2)c1	9.2*	9.7*	23*	2	0	7.2*	12*	7.9*	2	7.2*	hgDAF12 conf=18*;LXRb DAF12 ctr=1
O=C(Nc1cnc2ccccc2c1)c1ccncc1	5.5*	8	14*	1	-1	5	11*	7.5*	.	.	hgDAF12 conf=14*;LXRb DAF12 ctr=1
Cc1ccc(NC(=O)N2CCc3ccccc3C2)cc1C	6.6*	.	14*	2	-1	4	8.6*	5.5*	.	.	hgDAF12 conf=13*;LXRb DAF12 ctr=0
CC(/C=N/NC(=O)c1cccs1)=C\c1ccccc1	7.0*	0	16*	2	1.4*	6.8*	18*	7.8*	2	7.2*
COc1cccc(C(=O)Nc2ccc3c(C)cc(=O)oc3c2)c1	17*	.	13*	1	1.0*	6.1*	14*	10*	.	.	hgDAF12 conf=21*;LXRb DAF12 ctr=1
CCOC(=O)C1(C)C(=O)CC2c3nc4ccccc4cc3CN2C1=O (configuration not stated)	0	.	-1	0	-1	-1	.	.	.	.
CCOC(=O)N1CCN(S(=O)(=O)c2ccc(C(=O)N(CCN(C)C)c3nc4ccc(Cl)cc4s3)cc2)CC1	3	.	1	0	-1	3	.	.	.	.
CCOC(=O)[C@@]12CCC3=C1N(CCC3)C(=O)[C@H](CC(=O)NCc1ccc(C)o1)C2	0	.	5	.	0	5	.	.	.	.
CCCCn1nnnc1C(c1ccccc1)N1CCN(c2ccc(C)cc2)CC1 (configuration not stated)	0	.	-5	.	-1	-1	.	.	.	.
O=C(O)c1ccc(N=NNc2cccc([N+](=O)[O-])c2)cc1	5.1*	2	8	2	0	6.7*	14*	8.0*	1	4
CN(C)c1ccc2c(=O)c3ccccc3oc2n1	7.8*	.	13*	.	0	7.9*	13*	5.9*	1	8.4*	hgDAF12 conf=22*;LXRb DAF12 ctr=1
COCc1c(C(=O)NCCc2ccc(OC(F)F)cc2)oc2ccccc12	-3	.	0	-1	-1	-2	.	.	.	.
CCCNC(=O)C1(C)CCCN(Cc2ccc3c(c2)OCO3)C1 (configuration not stated)	-1	.	3	.	-1	1	.	.	.	.
O=C(CSc1ccccn1)N1CCc2ccccc21	6.9*	5	16*	1	0	2	12*	5.7*	.	.	hgDAF12 conf=14*;LXRb DAF12 ctr=1
CN(CCc1ccccc1)C(=O)c1[nH]c(C(F)(F)F)nc1-c1ccccc1	0	.	2	.	-1	-1	.	.	.	.
SMILES	DAX1 inh-1	Wee1 degr inh	hgDAF-12 ag	DAX1 inh-2	ssDAF12 agonist	hcDAF12 agonist	DAX1 inh confirm	SF1 mutant ctr	LXRb hcDAF ctr	hcDAF12 ag	others
Cn1ccnc1SCC(=O)N1CCc2ccccc21	5.5*	.	20*	2	0	3	7.1*	5.6*	.	.	hgDAF12 conf=9;LXRb DAF12 ctr=0
O=C(NNC(=S)Nc1ccccc1Cl)c1ccccc1	15*	.	14*	3	1	3	12*	8.2*	.	.	hgDAF12 conf=18*;LXRb DAF12 ctr=1
CCOC(=O)[C@]12CCCC=C1N(CCc1ccc(OC)c(OC)c1)C(=O)[C@H](CC(=O)N1CCN(C(=O)C3CC3)CC1)C2	2	.	-2	.	-1	2	.	.	.	.
O=C(Nc1cccc(-c2cnc3ccccc3n2)c1)c1ccccc1	0	0	2	0	-1	0	.	.	.	.
O=C(Nc1ccc(-c2nc3cccnc3s2)cc1)c1ccc(Cl)nc1	1	2	4	1	-1	0	.	.	.	.
COc1cccc(/C=C/C(=O)Nc2ccc3c(c2)OCCO3)c1OC	10*	5	19*	-2	1	7.7*	11*	5.3*	2	5.9*	hgDAF12 conf=17*;LXRb DAF12 ctr=1
CCOC(=O)c1c(CN2CCN(Cc3ccccc3)CC2)n(C)c2cc(Br)c(OC)cc12	-1	0	2	0	0	0	.	.	.	.
Cc1nn(C)c(C)c1/C=C(\C#N)S(=O)(=O)c1ccc(F)cc1	1	.	-3	0	-1	-1	.	.	.	.
